In the library only some 2.6% were active in any assay of this set; here they are far more common.
TWEAK Fn14 block: inhibitors of TWEAK-Fn14 interaction signaling; 2% of 360,000 active; inhibition, % at 10 µM; TWEAK-stimulated Fn14 reporter cells, luciferase luminescence, 8 h; in the data active means inhibition above about 50%
TROY NFkB inh: TROY signaling inhibition. Q293 LMP1-TROYcd NF-kB luciferase reporter, 4 h. inhibition, % at 10 µM. 0.98% of 360,000 active;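 active means compounds whose plate-normalised and pattern-corrected inhibition of the luciferase reporter signal at the single screening dose is 50% or more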
LGR2 inh: inhibitors of bursicon-induced Drosophila LGR2 receptor cAMP signaling; AID 720647; 0.35% of 380,000 active; HEK293 LGR2, CRE-luciferase, bursicon-stimulated, 4 h; inhibition, % at 9.99 µM;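 active means drop in luminescence signal, shown as inhibition above about 50% in the replicate tests, limit read from the data, passing the limit was not always enough; inconclusive means probably only some replicates passing the limit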;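 further: agonist challenge used bursicon conditioned medium at about half maximal strength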
EWS-Fli inh: blocks EWS/Fli oncoprotein-driven transcription. A673 NR0B1-luciferase reporter, viability-normalised. inhibition, % at 12.6 µM. 0.67% of 350,000 active. AID 651661;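 active means mean inhibition of at least 50% after viability correction, with every replicate also passing that limit; inconclusive means mean reaches 50% but only one of two replicates passes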;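 further: firefly luciferase signal divided by Alamar Blue viability fluorescence both relative to DMSO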
LMP1 NFkB inh: inhibitors of Epstein-Barr LMP1-induced NF-kappaB reporter; AID 504558; 0.69% of 350,000 active; LMP1-induced NF-kappaB luciferase reporter cells, luminescence; inhibition, % at 12.5 µM; in the data active means inhibition above about 41%; inconclusive means no clear call, values can overlap the other calls;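 further: 0% = neutral control wells and 100% = reference inhibitor control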
An asterisk follows results filed as active.

How did COc1ccc(CC(=O)Nc2nc(-c3ccc(F)c(F)c3)cs2)cc1 do in these assays?
TWEAK Fn14 block: 47; TROY NFkB inh: 55*; LGR2 inh: 4; EWS-Fli inh: 16; LMP1 NFkB inh: 0

What do the screens show for `COC(=O)c1cc(C(=O)N2CCN(c3cccc(Cl)c3)CC2)cc([N+](=O)[O-])c1`?
TWEAK Fn14 block: -1; TROY NFkB inh: 14; LGR2 inh: -5; EWS-Fli inh: 51*; LMP1 NFkB inh: 13

What do the screens show for `O=C(Nc1ccc(Oc2c(F)c(F)c(F)c(F)c2F)cc1)OC1CCN2Cc3ccccc3N=C12` (configuration not stated)?
TWEAK Fn14 block: 37; TROY NFkB inh: 61*; LMP1 NFkB inh: -98

What do the screens show for `COc1ccc(-c2cc(C(=O)N3CCCC3)no2)cc1`?
TWEAK Fn14 block: 57*; TROY NFkB inh: 59*; LGR2 inh: 75*; EWS-Fli inh: 42; LMP1 NFkB inh: 50*

What do the screens show for `C=C1C(=O)OC2/C=C(/C)CC/C=C(/C)CCC12` (configuration not stated)?
EWS-Fli inh: 2

What do the screens show for `CCCC(=O)Nc1ccc2c(c1)C(=O)N(C)C[C@@H](OC)[C@H](C)CN(C(=O)c1ccncc1)[C@@H](C)CO2`?
LGR2 inh: -1; EWS-Fli inh: -2

Results for COc1ccc2c(c1)c(=O)oc1c(C)c(OCc3cc(C(=O)O)oc3C)ccc12 ?
TWEAK Fn14 block: 79*; TROY NFkB inh: 23; LGR2 inh: -35; EWS-Fli inh: 10; LMP1 NFkB inh: 0

What do the screens show for `COc1ccc(NC(=O)Nc2ccc3c(c2)[C@@H]2C[C@@H](CC(=O)O)O[C@H](CO)[C@@H]2O3)cc1`?
LGR2 inh: -8

What do the screens show for `C/C=C/c1cnc2c(c1)C(=O)N([C@H](C)CO)C[C@@H](C)[C@H](CN(C)S(=O)(=O)c1ccc(F)cc1)O2`?
LGR2 inh: 2; EWS-Fli inh: 14

Results for Cn1nnnc1Sc1ncnc2scc(-c3ccccc3Cl)c12 ?
TWEAK Fn14 block: 51*; TROY NFkB inh: 38; LGR2 inh: 22; EWS-Fli inh: 17; LMP1 NFkB inh: 14

Results for O=C(CSc1nccn(-c2ccc3c(c2)OCCO3)c1=O)Nc1ccccc1 ?
TWEAK Fn14 block: 62*; TROY NFkB inh: 66*; LGR2 inh: -38; EWS-Fli inh: -63; LMP1 NFkB inh: -9

How did O=C(C[C@H]1CC[C@@H](NC(=O)NC2CCCCC2)[C@H](CO)O1)NCc1ccc(F)cc1 do in these assays?
LGR2 inh: -10; EWS-Fli inh: -1

How did CCc1ccc(C(C(=O)NC2CCCC2)N(C(=O)/C=C/C(=O)Nc2cc(C)on2)c2ccccc2C)cc1 (configuration not stated) do in these assays?
TWEAK Fn14 block: 56*; TROY NFkB inh: 27; LGR2 inh: 7; LMP1 NFkB inh: 7

Results for CN1N=C(c2ccc(F)c(F)c2)CSC1=NCc1ccccc1 ?
TWEAK Fn14 block: -1; TROY NFkB inh: -8; LGR2 inh: 13; EWS-Fli inh: -5; LMP1 NFkB inh: 3

Results for COc1ccc2c3c([nH]c2c1)[C@@H](CO)N(S(C)(=O)=O)CC31CCN(CC2CCCCC2)CC1 ?
LGR2 inh: -13; EWS-Fli inh: 0

How did CN(C)c1ccc(-n2cccc2/C=C/[N+](=O)[O-])cc1 do in these assays?
TWEAK Fn14 block: 60*; TROY NFkB inh: -31; EWS-Fli inh: 20; LMP1 NFkB inh: -2

What do the screens show for `COCC(=O)OCC(=O)N1N=C(c2ccc(Cl)cc2)CC1c1ccco1` (configuration not stated)?
TWEAK Fn14 block: 42; TROY NFkB inh: 24; LGR2 inh: -8; EWS-Fli inh: 4; LMP1 NFkB inh: 1

How did O=C(N[C@H]1CC[C@H](CCn2cc(Cc3ccccc3)nn2)O[C@@H]1CO)c1ccccn1 do in these assays?
LGR2 inh: 2; EWS-Fli inh: 0

How did Clc1cncc(Cl)c1N/N=C/c1ccncc1 do in these assays?
TWEAK Fn14 block: 59*; TROY NFkB inh: 63*; LGR2 inh: 22; EWS-Fli inh: -8; LMP1 NFkB inh: 34
